Bioassay records: PubChem, Broad Institute
BL2 CD40 inh: inhibitors of CD40-induced NF-kB signaling, primary screen, BL2 cells, luciferase reporter, single point. inhibition, % at 10 µM. AID 1053188, 2014. CD40L-induced, 4 h. actives 0.94% (n = 83,000);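 active = mean inhibition of at least 50% with a set share of replicates also reaching that level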
Hits are given with their value; n = inactive; [ ] = remark or other dose. Many of the other results were omitted from the sample, so hits are more common in it than they were.

SMILES	BL2 CD40 inh
Cc1ncn(-c2ccc(C(=O)Oc3ccccc3)cn2)n1	38
Cc1ccc(/C=C2/CNC/C(=C\c3ccc(C)cc3)C2=O)cc1	65[25 µM]
Cc1cc(C(=O)COC(=O)c2ccc(Br)o2)c(C)n1C	n
CCC(=O)NC[C@@H]1[C@@H](c2ccccc2)[C@@H](CO)N1C(=O)C1CC1	n
O=S(=O)(c1cccc(F)c1)N1[C@@H]2CNC[C@H]1C2c1ccc(/C=C/c2ccccc2)cc1 (some centres not stated)	n
C[C@H]1CCCCO[C@@H](CN(C)C(=O)C2CCCCC2)[C@@H](C)CN([C@@H](C)CO)C(=O)c2cc(NS(=O)(=O)c3ccccc3)ccc2O1	n
CCc1cccc2sc(N(CCCN3CCOCC3)C(=O)CS(=O)(=O)c3ccccc3)nc12	n
CO[C@@H](CN(C)C(=O)c1ccccc1F)[C@H](C)CN([C@H](C)CO)S(=O)(=O)c1ccccc1	n
Oc1cc2c(cc1C(c1ccc(Br)cc1)N1CCCC1)OCO2 (configuration not stated)	86
CCCCNC(=O)C1(C)CCN1C(=O)c1cc(-c2cccs2)oc1C (configuration not stated)	105.1
CCCNC(=O)Nc1ccc2c(c1)OC[C@H](C)N(S(C)(=O)=O)C[C@@H](C)[C@H](OC)CN(C)C2=O	n
Cn1cnnc1SCc1ccc(C(=O)NN)cc1	n
CC1CCN(S(=O)(=O)c2ccc3c(c2)oc(=O)n3C)CC1	n
N=C(N)c1ccc(OCCCCCOc2ccc(C(=N)N)cc2)cc1	62.2
Cn1cnnc1SCc1ccc(F)c2ccccc12	n
CC(=O)NC[C@H]1[C@H](c2ccc(C3=CCCCC3)cc2)[C@H](CO)N1C(=O)NC(C)C	n
Cc1nc(-c2ccc(F)cc2)c(CC(=O)NCC(=O)Nc2ccc(F)c(F)c2)s1	n
N#Cc1ccc(-c2ccc(C3[C@@H]4CN(C(=O)c5ccc6c(c5)OCO6)C[C@H]3N4)cc2)cc1 (some centres not stated)	n
C[C@H](CO)N1C[C@H](C)[C@H](CN(C)Cc2ccccc2C(F)(F)F)OCc2ccccc2-c2ccccc2C1=O	n
O=C(C[C@H]1CC[C@H]2[C@@H](COC[C@H](O)CN2C(=O)c2ccccc2F)O1)NCc1ccc(Cl)c(Cl)c1	n
COC(=O)Nc1nc2ccc(Br)cc2s1	n
Cc1cc(Br)c(OCc2ccc(C(=O)N/N=C/c3ccc[nH]3)cc2)c(Br)c1	75
N#C[C@H]1[C@@H](c2ccc(C3=CCCCC3)cc2)[C@H](CO)N1C(=O)NC1CCCCC1	n
CCC(=O)NC(c1ccc(OC)cc1)c1cc(Cl)c2cccnc2c1O (configuration not stated)	n
N#C[C@H]1[C@@H](c2ccccc2-c2ccccc2F)[C@H](CO)N1C(=O)c1cccc(F)c1	n
SMILES	BL2 CD40 inh
COc1ccc2c3c([nH]c2c1)[C@@H](CO)N(C(=O)Nc1ccc(F)cc1)CC31CN(S(=O)(=O)c2ccc(C)cc2)C1	n
Cc1cc(C(=O)COC(=O)c2ccc(Br)o2)c(C)n1Cc1ccco1	n
N#C[C@@H]1[C@H](c2ccccc2-c2ccccc2F)[C@H](CO)N1C(=O)Cc1ccccc1	n
Cc1cc(C(=O)COC(=O)c2ccc(Cl)c(S(N)(=O)=O)c2)c(C)n1CC1CCCO1 (configuration not stated)	n
COc1ccc(CN(CCC(c2ccco2)C(C)C)C(C)=O)cc1OC (configuration not stated)	n
C[C@H]1CN([C@@H](C)CO)C(=O)Cc2cc(NC(=O)Cc3cn(C)c4ccccc34)ccc2O[C@H]1CN(C)Cc1ccc(C(F)(F)F)cc1	76[25 µM]
COC(=O)c1ccc2nc(NC(=O)C(C)(C)C)sc2c1	79
COc1ccc(CN(C)C[C@H]2Oc3ccc(NC(=O)Cc4cn(C)c5ccccc45)cc3CC(=O)N([C@@H](C)CO)C[C@@H]2C)cc1	n
COc1ccc(CN(CCC(c2ccccc2)C2CCOC(C)(C)C2)C(C)=O)cc1 (configuration not stated)	n
O=C(C[C@H]1CC[C@@H]2[C@H](COC[C@@H](O)CN2C(=O)c2ccncc2)O1)NCc1cc(F)cc(F)c1	n
O=C(Nc1ccc2c(c1)CCC2)c1cccs1	n
C[C@H]1CN(C)C(=O)c2cc(NS(C)(=O)=O)ccc2O[C@H]1CN(C)S(C)(=O)=O	n
C[C@H](CO)N1C[C@H](C)[C@H](CN(C)Cc2cccc(F)c2)OCc2ccccc2-c2c(n(C)c3ccccc23)C1=O	n
COCCNC(=O)C1CCCN(Cc2ccc(C(C)C)cc2)CC1 (configuration not stated)	n
CCCCNC(=O)C1(C)CCN1C(=O)c1ccc(C)c(F)c1 (configuration not stated)	n
C[C@H]1CCCCO[C@H](CN(C)C(=O)C2CCCCC2)[C@@H](C)CN([C@@H](C)CO)C(=O)c2cc(NS(=O)(=O)c3ccccc3)ccc2O1	n
O=S(=O)(c1ccc(Cl)cc1)N1[C@@H]2CNC[C@H]1C2c1ccc(-c2cccnc2)cc1 (some centres not stated)	n
Cc1ccc(C=C2C=C(c3ccccc3)OC2=O)cc1	n
CC(=O)Cn1ncc(Br)c(Br)c1=O	99
N#CC1(NC(=O)COC(=O)c2cc([N+](=O)[O-])ccc2N2CCOCC2)CCCCC1	n
C[C@@H]1CCCCO[C@H](CN(C)Cc2ccc(C(F)(F)F)cc2)[C@H](C)CN([C@@H](C)CO)C(=O)c2cc(NC(=O)Nc3cccc4ccccc34)ccc2O1	n
N#C[C@@H]1[C@H](c2ccc(-c3ccccc3F)cc2)[C@H](CO)N1C(=O)Cc1ccccc1	n
O=C(Nc1cccc(S(=O)(=O)N2CCCCC2)c1)c1cccs1	n
C[C@H]1CN([C@@H](C)CO)C(=O)c2c(c3ccccc3n2C)-c2ccccc2CO[C@@H]1CN(C)Cc1cccc(C(F)(F)F)c1	60.6[25 µM]
c1ccc(-c2ccccn2)nc1	n
SMILES	BL2 CD40 inh
O=C(C[C@H]1C[C@@H]2c3cc(NC(=O)NC4CCCC4)ccc3O[C@@H]2[C@H](CO)O1)NCc1ccccc1	n
CCCC#Cc1ccc2c(c1)[C@@H]1[C@@H](CCN1C(=O)CC1CC1)[C@@H](CO)N2C	n
Cc1nc(-c2ccc(F)cc2)c(CC(=O)N(C)CC(=O)Nc2ccccc2Br)s1	n
CCCCCN1C=CC(=C2C(=O)c3ccccc3C2=O)C=C1	81
CCSc1nc2ccc(C)cc2cc1C#N	n
C/C=C/c1ccccc1[C@H]1[C@H](C#N)N(C(=O)c2cccnc2)[C@H]1CO	n
CCN1[C@H](C(=O)N2CCCCC2)[C@@H](CO)[C@@H]2Cn3c(ccc(-c4cccc(F)c4)c3=O)[C@@H]21	n
FC(F)(F)CN1C[C@@H]2C(c3ccc(Br)cc3)[C@H](C1)N2CC(F)(F)F (some centres not stated)	n
CC[C@H]1CC=CC[C@@H](C)Oc2ccccc2C(=O)N(C)[C@H](C)C(=O)N1 (mixture of isomers)	n
O=C(Cc1ccccc1)N1CC[C@@H]2[C@H]1c1cc(C#Cc3cccc(F)c3)ccc1N[C@@H]2CO	82.1[25 µM]
CC(C)CC(NC(=O)N1CCCCCC1)C(=O)NC(Cc1cn(C)c2ccccc12)C(=O)NC(Cc1ccccn1)C(=O)O (configuration not stated)	n
CN1C(=O)c2cc(NC(=O)c3ccc(F)cc3)ccc2OC[C@H]2O[C@@H](CC(=O)NCC3CCCCC3)CC[C@H]21	n
O=C(Cc1ccccc1)N1CC[C@@H]2[C@H]1c1cc(-c3cccc(F)c3)ccc1N[C@@H]2CO	69.8[25 µM]
CN(C)c1ccc(NC(=O)c2ccc3nc[nH]c3c2)cc1	n
O=C1C[C@@H](c2ccccc2)C(=O)N[C@H](c2ccc3c(c2)OCO3)C/C=C\C[C@@H](c2ccc(F)cc2)N1	n
C[C@H]1CN([C@@H](C)CO)C(=O)c2c(c3ccccc3n2C)-c2ccccc2CO[C@H]1CN(C)Cc1cccnc1	n
O=S(=O)(Nc1ccc(-c2nc3ccccc3o2)cc1)c1ccccc1	n
C[C@@H]1CN([C@@H](C)CO)C(=O)c2cc(NC(=O)CCN3CCOCC3)ccc2O[C@@H]1CN(C)Cc1ccc(C(F)(F)F)cc1	n
C=C(CC)C(=O)c1ccc(OCC(=O)O)c(Cl)c1Cl	41
NC(c1csc(NC(=O)Nc2cccc(Cl)c2)n1)c1ccccc1Cl (configuration not stated)	59
OC(CN1CCCCC1)c1ccc(Br)cc1 (configuration not stated)	n
CN(C(=O)Nc1ccc(S(=O)(=O)N(C)C)cc1)C1CCCCC1	n
Cc1ccccc1OCC(=O)Nc1ccc2c(c1)C(=O)c1ccccc1C2=O	n
O=C(Cc1ccccc1)N1CC[C@@H]2[C@H](CO)Nc3ccc(-c4cccc(F)c4)cc3[C@@H]21	n
C[C@@H]1CCCCO[C@@H](CN(C)C(=O)C2CCCCC2)[C@@H](C)CN([C@H](C)CO)C(=O)c2cc(NS(=O)(=O)c3ccccc3)ccc2O1	67[25 µM]
Cc1nn(-c2ccccc2)nc1-c1nnc(-c2cccc3ccccc23)o1	n
C[C@@H]1CN([C@@H](C)CO)C(=O)c2c(c3ccccc3n2C)-c2ccccc2CO[C@@H]1CN(C)Cc1ccccc1C(F)(F)F	61.8[25 µM]
